{"source": "the supplement of paper PMC10338343", "note": "± gives the standard deviation.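 Also: 1 nM active piRISC with 0.1 nM target library at 33 °C single turnover.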"}
{"system": "MILI (PIWIL2) piRISC loaded with L1MC piRNA (26 nt)", "assay": "pre-steady-state target cleavage rate (min^-1); guide: L1MC piRNA 5'p-UAACUAAAUACUAUGCAAGCUGUAGG; higher = faster piRNA-guided slicing of the target", "details": "auxiliary factor: 500 nM mouse GTSF1", "how_it_was_run": "(§1)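 Reactions were run for 0–8 or 0–960 min at 33 °C in HEPES–potassium acetate buffer, combining 1 nM active affinity-purified piRISC with one synthetic guide, […] transcribed, DNA-blocked target RNA library and, in some cases, 500 nM GTSF1 partner protein. Sequencing of uncleaved targets followed, with normalisation to depth and to weakly complementary targets. Three trials were pooled, k3 was capped at 0.0001 min^-1, and the pre-steady-state cleavage rate was taken from a burst-and-steady-state fit.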"}
{"sequence": "UCCUGGUACAGCUUGCAUAGUAUAAAGAAA", "pre-steady-state target cleavage rate": "0.0207 ± 0.0082"}
{"sequence": "UCCUGGAACAGCUUGCAAUCUAUUUAGUAA", "pre-steady-state target cleavage rate": "0.025 ± 0.0099"}
{"sequence": "UCCUGCUACAGCUUGCAUAGUAAAUAGUUA", "pre-steady-state target cleavage rate": "0.17 ± 0.027"}
{"sequence": "UCCUGGAUGUGCUUGCAUAGUAAAAAGUUA", "pre-steady-state target cleavage rate": "0.0196 ± 0.0079"}
{"sequence": "UCCUCCUACAGCUUGCUAUGUAUUUUCAAA", "pre-steady-state target cleavage rate": "0.006 ± 0.0037"}
{"sequence": "UCCUGCUACAGCUACCAUAGUAUUUAGAAA", "pre-steady-state target cleavage rate": "0.0677 ± 0.021"}
{"sequence": "UCCUGGAUGUCCAUGCAAAGUAUUUAGUUA", "pre-steady-state target cleavage rate": "0.0101 ± 0.0043"}
{"sequence": "UCCUGGAACAGCUUGCAUAGUAUUUACUAA", "pre-steady-state target cleavage rate": "0.0459 ± 0.013"}
{"sequence": "UCCUGGAUGUGCUUGGCAUAGUAUUUAGUUA", "pre-steady-state target cleavage rate": "0.19 ± 0.057"}
{"sequence": "UCCUGCUACAGCUUGCAUAGAUUUUAGUUA", "pre-steady-state target cleavage rate": "0.0475 ± 0.0083"}
{"sequence": "UCCUCCUACAGCUUGCAUACAAUUUAGUUA", "pre-steady-state target cleavage rate": "0.00727 ± 0.0046"}
{"sequence": "UCCUGGAUGUCGAAGCAUAGUAUUGAGUUA", "pre-steady-state target cleavage rate": "0.00685 ± 0.0034"}
{"sequence": "UCCUGCUACAGGAUGCAUAGUAUUUACAAA", "pre-steady-state target cleavage rate": "0.0053 ± 0.0037"}
{"sequence": "UCCUGCUACAGCUUGCAUACUAUAUAGUUA", "pre-steady-state target cleavage rate": "0.0515 ± 0.015"}
{"sequence": "UCCUCCUACAGCUUGCAUAGUUAAUACAAA", "pre-steady-state target cleavage rate": "0.014 ± 0.0056"}
{"sequence": "UCCUGGAUGUGCUAGCAUAGUAUAUAGUUA", "pre-steady-state target cleavage rate": "0.115 ± 0.018"}
{"sequence": "UCCUGCUACAGCUUGCAUAGUAUAAAGAAA", "pre-steady-state target cleavage rate": "0.0621 ± 0.021"}
{"sequence": "UCCUGGUACAGCUAGCAUAGUAUUUACAAA", "pre-steady-state target cleavage rate": "0.0365 ± 0.012"}
{"sequence": "UCCUGCUACAGCUUGCAUAGUAAAAACAAA", "pre-steady-state target cleavage rate": "0.0234 ± 0.01"}
{"sequence": "UCCUGGUACAGCUUGCAAAGUAUAUAGUUA", "pre-steady-state target cleavage rate": "0.0931 ± 0.016"}
{"sequence": "UCCUGGAUGUCGUUGCAUAGUAUUAUGUUA", "pre-steady-state target cleavage rate": "0.156 ± 0.045"}
{"sequence": "UCCUGGAUGUCGUUGCAUAGUAUUUAGAUA", "pre-steady-state target cleavage rate": "0.0436 ± 0.017"}
{"sequence": "UCCUGGAUCAGCUAGCAUAGUAUUUUCAAA", "pre-steady-state target cleavage rate": "0.0498 ± 0.013"}
{"sequence": "UCCUGGAACAGCUUGCAUAGUAUUUACAUA", "pre-steady-state target cleavage rate": "0.0382 ± 0.014"}
{"sequence": "UCCUGGAUGUCCUUGCUUAGUAUUUAGAUA", "pre-steady-state target cleavage rate": "0.0358 ± 0.0092"}
{"sequence": "UCCUGGAUGAGCUUCCAUUGUAUUUAGUUA", "pre-steady-state target cleavage rate": "0.0518 ± 0.016"}
{"sequence": "UCCUGGAUCAGCUUGCAUAGAAUUUAGAAA", "pre-steady-state target cleavage rate": "0.0123 ± 0.0052"}
{"sequence": "UCCUGGAUCAGGUUGCAUAGUAUUUACAAA", "pre-steady-state target cleavage rate": "0.0312 ± 0.011"}
{"sequence": "UCCUCCUACAGCUUGCAUUGUAUUUUCAAA", "pre-steady-state target cleavage rate": "0.0415 ± 0.012"}
{"sequence": "UCCUGGAUCAGCUUCCAUUGUAUUUAGUUA", "pre-steady-state target cleavage rate": "0.0508 ± 0.0093"}
{"sequence": "UCCUGGAUGUCCUUGCAUAGUAUUUAUUA", "pre-steady-state target cleavage rate": "0.0219 ± 0.0073"}
{"sequence": "UCCUGGAUGUGCUUGCAUAGAAUAUAGUUA", "pre-steady-state target cleavage rate": "0.00814 ± 0.0043"}
{"sequence": "UCCUGGUACAGCUUGCUAAGUAUUUAGAAA", "pre-steady-state target cleavage rate": "0.0132 ± 0.0056"}
{"sequence": "UCCUGGAUGUCCUUGCUAUGUAUUUAGUAA", "pre-steady-state target cleavage rate": "0.00762 ± 0.0042"}
{"system": "MILI (PIWIL2) piRISC loaded with L1MC piRNA (26 nt)", "assay": "pre-steady-state target cleavage rate (min^-1); guide: L1MC piRNA 5'p-UAACUAAAUACUAUGCAAGCUGUAGG; MIWI and MILI are mouse PIWI proteins and EfPiwi is from a freshwater sponge; tags in brackets are library labels; higher = faster piRNA-guided slicing of the target", "details": "auxiliary factor: none (no GTSF1)", "how_it_was_run": "as §1"}
{"sequence": "UCCUGGAUGUCGAACGUUAGUAAUUAGUUA", "pre-steady-state target cleavage rate": "< 0.0001"}
{"sequence": "UCCUGGAUGUCGAACCAUACAAUUUAGUUA", "pre-steady-state target cleavage rate": "< 0.0001"}
{"sequence": "UCCUGGAUGUCGAACGUAUCUAUUCUAGUUA", "pre-steady-state target cleavage rate": "< 0.0001"}
{"sequence": "UCCUGGAUGUCGAACCAUAGUAUUAAGUAA", "pre-steady-state target cleavage rate": "< 0.0001"}
{"sequence": "UCCUGGAUGUCGUUGCAUAGUUUUAAGUUA", "pre-steady-state target cleavage rate": "0.0042 ± 0.0022"}
